Data on 26 compounds can be found in PubChem BioAssay (NCATS).

Results filed as inconclusive are left out. Entries that show only a call come without a potency. Values without a mark were called inactive. Activity calls are given as the source filed them. The call rests on the fitted dose curve; in most records, active means well fitted curve in the direction sought with a large enough effect; inconclusive means small, poorly fitted or top-dose-only effect, or another doubt; inactive means no such curve, though single readings can be large; an effect the other way counts as inactive or inconclusive.

Experiment [1] is described as follows: P-glycoprotein substrates identified in KB-3-1 adenocarcinoma cell line, qHTS therapeutic library screen (AID 1346986). Further: nearly all actives have a fitted effect of over 60% in size. The method, boiled down: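 Viability read by CellTiter-Glo after 72 h compound exposure in dose-response of KB-3-1 and KB-8-5-11 (P-gp-high) cells. Hits needed AC50 < 10 uM, >50% maximum response and curve class -1.1 to -2.4. Cherry-picks retested ± tariquidar, including pcDNA/MDR-19 HEK-293 pair.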
(In qHTS, concentration-response curves come from the screen itself.)

Experiment [2] in a line: P-glycoprotein substrates identified in KB-8-5-11 adenocarcinoma cell line, qHTS therapeutic library screen (AID 1346987). Further: nearly all actives have a fitted effect of over 65% in size. Further: potency means the concentration at half of the fitted maximal effect. On activity change, negative = cytotoxicity: series mostly up to about 44 µM. Put shortly: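 Compounds are pinned in dose-response onto KB-8-5-11 cells (500 cells/well, colchicine-free medium) and left 72 h at 37 degree C. CellTiter-Glo luminescence then yields AC50 values.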

Consider `CC1=CC2/C=C(\C)CCC(O)C3OC(C)(C)OC3CC(=O)OC23C(=O)NC(CC(C)C)C3C1C` (stereo not drawn), for which the Potency entry in experiment [1] and in experiment [2] was “inactive” in each case.

On to `COC(=O)C1(C)CCC(O)C2(C)c3cc(O)c(C(C)C)cc3C(O)C(OC(C)=O)C12` (stereo not drawn), for which the Potency entry in experiment [1] and in experiment [2] was “inactive” throughout.

As to `CO[C@@H]1[C@H](O)[C@@H](O[C@@H]2C[C@H]3CC[C@@H]4C(CC[C@]5(C)[C@@H](C6=CC(=O)OC6)CC[C@]45O)[C@@]3(C)[C@H](O)C2)O[C@H](C)[C@@H]1O[C@@H]1O[C@H](CO)[C@@H](O)[C@H](O)[C@H]1O` (stereo partly drawn), the Potency in experiment [2] is 385 nM (active).

With `CC(=O)OC12C(O)C(C)C3(O)C4C=C(C)C(=O)C4CC(CO)=CC3C1C2(C)C` (stereo not drawn), the Potency result in experiment [1] and in experiment [2] was “inactive” each time.

Regarding `CN[C@H]1[C@H](O)[C@H](O[C@@H]2[C@@H](O)[C@H](O[C@H]3O[C@H]([C@H](C)O)[C@@H](O)[C@H](O)[C@H]3N)[C@@H](N)C[C@H]2N)OC[C@@]1(C)O`, in experiment [2], the Potency entry is “inactive”.

For `C=C(CO)C(=O)O[C@H]1C/C(C)=C/CC/C(CO)=C/[C@H]2OC(=O)C(=C)[C@H]12`, the Potency result in experiment [1] and in experiment [2] was “inactive” throughout.

Consider `CC[C@H]1CN2CC[C@H]1C[C@@H]2[C@@H](O)c1ccnc2ccc(OC)cc12`, for which the Potency entry in experiment [2] was “inactive”.

Turning to `CN1CCCC1CCOC(c1cc2nccc(C(=O)O)c2[nH]1)c1ccccc1Cl` (stereo not drawn), the Potency entry in experiment [2] is “inactive”.

For the compound `CCC(C)(C#N)O[C@@H]1O[C@H](CO)[C@@H](O)[C@H](O)[C@H]1O` (stereo partly drawn), the Potency result in experiment [1] and in experiment [2] was “inactive” throughout.

On to `COc1c(C(C)C)cc2c(c1O)[C@@]1(C(=O)O)CCCC(C)(C)C1CC2` (stereo partly drawn), for which the Potency entry in experiment [1] and in experiment [2] was “inactive” in each case.

For `CCCN1CCO[C@H]2c3cc(O)ccc3OC[C@@H]21`, the Potency entry in experiment [1] and in experiment [2] was “inactive” each time.

For the compound `CC1=C2C[C@H]3[C@@H](CC=C4C[C@@H](O)CC[C@@]43C)[C@@H]2CC[C@]12O[C@@H]1C[C@H](C)CN[C@H]1[C@H]2C`, the Potency entry in experiment [2] was “inactive”.

On to `COC(=O)N1CCN(C(=O)Cc2ccc(Cl)c(Cl)c2)[C@@H](CN2CCCC2)C1`, for which, in experiment [2], the Potency entry was “inactive”.

Consider `CC1=C2C(=O)C3[C@@H](CC=C4C[C@@H](O)CC[C@@]43C)[C@@H]2CC[C@]12O[C@@H]1C[C@H](C)CN[C@H]1[C@H]2C` (stereo partly drawn), for which the Potency result in experiment [1] and in experiment [2] was “inactive” in each case.

`Clc1ccc(OCC2=NCCN2)cc1Cl`: in experiment [2], the Potency entry was “inactive”.

Consider `Oc1ccc2c3c1O[C@H]1[C@H](N(CCCl)CCCl)CC[C@@]4(O)[C@@H](C2)N(CC2CC2)CC[C@]314`, for which, in experiment [1], the outcome was “inactive [at 9.29 µM]”. Further, the activity change, negative = cytotoxicity in experiment [2] was 0.87% [at 9.29 µM].

Consider `Cc1cn(C[C@H](N)C(=O)O)c(=O)n(Cc2cc(-c3ccccc3)sc2C(=O)O)c1=O`, for which the Potency entry in experiment [1] and in experiment [2] was “inactive” throughout.

Take `COC(=O)C12C(=O)C(C)(O)C(=O)C1(C)C(C)=CC1C34CCC(OC3=O)C(C)(CO)C4CCC12C` (stereo not drawn): the Potency result in experiment [1] and in experiment [2] was “inactive” in each case.

In the case of `CCc1c(C(=O)C(N)=O)c2c(OCC(=O)OC)cccc2n1Cc1ccccc1`, the Potency entry in experiment [1] and in experiment [2] was “inactive” in each case.

Turning to `CCC1NC(=O)C2C(Cl)C(Cl)CN2C(=O)C(C(C)O)NC(=O)CC(c2ccccc2)NC(=O)C(CO)NC1=O` (stereo not drawn), the Potency entry in experiment [1] and in experiment [2] was “inactive” each time.

As for `CC(C)=C1CC[C@]23CO[C@H](C2)[C@@](O)(C(=O)O)CCC13` (stereo partly drawn), the Potency result in experiment [2] was “inactive”.

`C1=C2CCCN[C@H]2[C@@H]2C[C@H]1[C@H]1CCCCN1C2`: the Potency entry in experiment [1] and in experiment [2] was “inactive” in each case.

As for `COC1=CC(=O)O[C@@H](CCc2ccccc2)C1`, the Potency result in experiment [1] and in experiment [2] was “inactive” throughout.

Regarding `CC1C/C=C/C(O)C(O)CC/C=C/c2cc(O)cc(O)c2C(=O)O1` (stereo not drawn), in experiment [2], the Potency entry was “inactive”.

Take `COC1CC(=O)C23C(=O)NC(CC(C)C)C2C(C)=C(C)C(OO)C3/C=C(\C)CCC(O)C1O` (stereo not drawn): the Potency result in experiment [1] and in experiment [2] was “inactive” each time.

For `C[C@H]1C(=O)O[C@H]2[C@H](O)[C@]34C5OC(=O)[C@]3(O[C@@H]3OC(=O)[C@H](O)C34[C@H](C(C)(C)C)[C@H]5O)C12O` (stereo partly drawn), the Potency entry in experiment [1] and in experiment [2] was “inactive” in each case.
